In general, AC50 refers to the concentration giving half of the maximal activity seen.

Values joined by “and” are separate entries in the source; they are usually repeats but may differ in a detail not shown here. Identical values can stand only once. Active and inactive are the calls of the source. Rule for the calls: active = hit-call score of the fitted dose curve at least 0.9, where 1 is the maximum; inactive = score below 0.9.

The record followed here is PubChem BioAssay (EPA / NIEHS).

A short description of this assay: BSK_3C_TissueFactor: BioMAP Diversity Plus: 3C Assay for Tissue Factor Biomarker Activity (AID 2282997). The note with it: BioMAP 3C HUVEC, tissue factor biomarker readout; actives raise or lower the signal. As to the method:
BSK_3C is a cell-based, multiplexed-readout assay that uses umbilical vein endothelium, a human vascular primary cell, with measurements taken at 24 hours after chemical dosing in a 96-well plate.BSK_3C_TissueFactor is an assay component measured in the BSK_3C assay. It measures Tissue Factor antibody related to regulation of gene expression using ELISA technology.Data from the assay component BSK_3C_TissueFactor was analyzed into 1 assay endpoint. This assay endpoint, BSK_3C_TissueFactor, was analyzed with bidirectional fitting relative to DMSO as the negative control and baseline of activity. Using a type of binding reporter, gain or loss-of-signal activity can be used to understand changes in the signaling as they relate to the gene F3. Furthermore, this assay endpoint can be referred to as a primary readout, because this assay has produced multiple assay endpoints where this one serves a signaling function. To generalize the intended target to other relatable targets, this assay endpoint is annotated to the cytokine intended target family, where the subfamily is coagulation factor.
The levels of cell surface (or secreted, indicated by the prefix "s") biomarker endpoints were measured by ELISA. Overt cytotoxicity to cells in confluent adherent cultures (all systems other than the BT system) was assessed by measuring total protein levels using sulforhodamine B (SRB) staining in parallel cultures at the time of biomarker measurements, indicated as SRB endpoints. For proliferation assays for adherent cell types, individual cell types are cultured at sub-confluence and relative cell numbers quantified by SRB staining at time points optimized for each system (48 h: 3C and CASM3C systems; 72 h: BT and HDF3CGF systems; 96 h: SAg system). SRB was performed by staining cells with 0.1% SRB after fixation with 10% TCA and reading wells at 560 nm.Viability and proliferation of PBMC (T cells) was quantified by Alamar Blue reduction for the SAg and BT systems. For PBMC viability (referred to as PBMC Cytotoxicity within the assay endpoint names), cells were plated (75,000/well in a 96-well plate) and then chemical samples added for 1 h before addition of activators, SEB and TSST-1 (20 ng/mL final concentration each). Cells were incubated for 90 h. Then, Alamar Blue (20 uL/well) (Invitrogen, Cat DAL1100) was added for 6 h, and the plates were read with a fluorescence microplate reader at 546/580 nm (excitation/emission). For PBMC proliferation, cells were plated and activated as above but incubated for only 16 h prior to addition of Alamar Blue. Plates were read after 6 h.
Take `CC(=O)c1ccc(C)cc1`: the result was inactive. The same measure, in the same setting: as for `O=C1OC2(c3ccc(O)cc3Oc3cc(O)ccc32)c2ccccc21`, the entry is “inactive”. For the molecule `c1ccc2c(c1)-c1ccc3ccc4cccc5cc-2c1c3c45`, the AC50 was 0.0352 µM (active). The same measure, in the same setting: as for `c1ccc(OCCOc2ccccc2)cc1`, the figure is 1.24 µM (active) and 1.4 µM (active); as for `CC(=O)OC(C)(C)C1CC=C(C)CC1` (stereo not given), 29.8 µM (active); as for `CC/C(=C(\c1ccccc1)c1ccc(OCCN(C)C)cc1)c1ccccc1`, 11.2 µM (active) and 11.1 µM (active). `COc1ccccc1NC(=O)CC(C)=O`: the result was inactive.

Regarding `O=C(O)C(F)(F)OC(F)(F)C(F)(F)OC(F)(F)C(F)(F)C(F)(F)C(F)(F)F`, the outcome was inactive. Same read-out and setting: as for `CCOC(=O)C=Cc1ccccc1`, the entry is “inactive”; as for `C=C(C)C(N)=O`, “inactive”; as for `O=C(O)C(F)(F)C(F)(F)C(F)(F)C(F)(F)C(F)(F)C(F)(F)C(F)(F)C(F)F`, “inactive”. Consider `C=C1CC/C=C(\C)CC[C@@H]2[C@@H]1CC2(C)C`, for which the AC50 is 16.8 µM (active). For the molecule `C=C(F)C(=O)OC(C(F)(F)F)C(F)(F)F`, the outcome was inactive. Regarding `CC=CC(=O)C1=C(C)C=CCC1(C)C`, the result was inactive.

As to `CC1=CC(C)C(C=O)C(C)C1` (stereo not given) (tested in a mixture with another compound), the outcome was inactive.

For the molecule `CC1(C)[C@H](C=C(Cl)Cl)[C@H]1C(=O)OCc1cccc(Oc2ccccc2)c1`, the result was inactive. Still for that read-out and setting: as for `Nc1ccc(N)c([N+](=O)[O-])c1`, the entry is “inactive”; as for `CC(=O)OCC=C(C)CCC=C(C)CCC=C(C)C`, “inactive”; as for `CCOC(=O)CCCCCCCCC(=O)OCC`, “inactive”. Turning to `CCCCCCCCCCCCS`, the AC50 was 30.7 µM (active). Consider `CC(C)(CO)CO`, for which the outcome was inactive. Still for that read-out and setting: as for `O=S(=O)(O)C(F)(F)C(F)(F)OC(F)(F)C(F)(F)F`, the entry is “inactive”; as for `CC(C)CCCC(C)(C)O`, “inactive”; as for `CC(C)(C)c1cccc(O)c1`, “inactive”. As for `CCCCCCCCCC(=O)OCC`, the AC50 is 28.7 µM (active). As for `COC(=O)c1ccc(C(=O)OC)cc1`, the result was inactive. Turning to `CCn1cc(C(=O)O)c(=O)c2ccc(C)nc21`, the outcome was inactive.

As to `O=S1(=O)CC(Cl)(Cl)C(Cl)(Cl)C1`, the AC50 was 0.556 µM (active).

Consider `NC(=O)c1c(Cl)cccc1Cl`, for which the AC50 is 0.0671 µM (active). With `CCCCOCCOCCO`, the outcome was inactive. The same measure, in the same setting: as for `CC(C)Cc1ccc(C(C)C(=O)O)cc1` (stereo not given), the entry is “inactive”. As for `C=CC(=O)OCC(CO)(COC(=O)C=C)COC(=O)C=C`, the AC50 was 0.137 µM (active). As to `OCCN1CCOCC1`, the result was inactive. For the molecule `C#C[C@]1(O)CC[C@H]2[C@@H]3CCc4cc(O)ccc4[C@H]3CC[C@@]21C`, the AC50 was 5.38 µM (active). As to `CC(=O)CCC=C(C)CCC=C(C)C`, the result was inactive. With `CCCCCCCC1CCCC1=O` (stereo not given), the AC50 is 33 µM (active). In the case of `OCC(F)(OC(F)(F)C(F)(OC(F)(F)C(F)(F)C(F)(F)F)C(F)(F)F)C(F)(F)F` (stereo not given), the outcome was inactive. On to `c1ccc(Sc2ccccc2)cc1`, for which the AC50 is 33 µM (active). As for `CCCCN(CCO)CCO`, the outcome was inactive. As to `C=C(C)C(=O)OCCC(F)(F)C(F)(F)C(F)(F)C(F)(F)C(F)(F)C(F)(F)C(F)(F)C(F)(F)F`, the result was inactive.
